Data from the supplement of paper PMC10681739.

Key:
RUNX1 [1] = target: RUNX1 (UniProt Q01196); assay: RUNX1 binding intensity (PBM fluorescence), RUNX1 alone (arbitrary fluorescence units); higher = stronger binding; conditions: RUNX1 concentration 2 nM; ETS1 concentration 0 nM
Description: (§1)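 Cooperative gcPBM on 36-bp genomic probes with neighbouring ETS1 and RUNX1 sites. Recombinant human RUNX1 (2 nM) was incubated alone or with ETS1 (25 nM) and detected with anti-RUNX1 antibody plus Alexa488 secondary. Values are medians over 4 replicate spots; the RUNX1+ETS1 data were normalised to the RUNX1-only data. The probes sit in constant array flanks that are not printed.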

ETS1 = target: T1, ETS1 (UniProt P14921); assay: ETS1 binding intensity (PBM fluorescence) in presence of RUNX1, normalised to ETS1-only experiment (arbitrary fluorescence units); higher = stronger binding; conditions: ETS1 concentration 1 nM; RUNX1 concentration 25 nM
T1 sequence: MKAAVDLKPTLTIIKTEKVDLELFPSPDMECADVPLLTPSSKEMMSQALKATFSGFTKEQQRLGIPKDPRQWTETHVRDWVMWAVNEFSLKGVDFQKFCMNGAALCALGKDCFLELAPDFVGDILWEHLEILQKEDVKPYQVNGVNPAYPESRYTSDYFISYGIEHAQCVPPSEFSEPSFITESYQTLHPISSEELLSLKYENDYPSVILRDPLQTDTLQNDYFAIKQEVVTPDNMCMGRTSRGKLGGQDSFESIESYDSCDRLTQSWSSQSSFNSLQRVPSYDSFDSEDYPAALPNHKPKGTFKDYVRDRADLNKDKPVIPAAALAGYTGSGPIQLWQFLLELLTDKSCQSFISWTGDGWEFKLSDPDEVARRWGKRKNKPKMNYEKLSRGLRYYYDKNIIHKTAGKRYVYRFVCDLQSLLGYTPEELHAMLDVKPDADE

RUNX1 [2] = target: RUNX1 (UniProt Q01196); assay: RUNX1 binding intensity (PBM fluorescence) in presence of ETS1, normalised to RUNX1-only experiment (arbitrary fluorescence units); higher = stronger binding; conditions: RUNX1 concentration 2 nM; ETS1 concentration 25 nM
Description: as §1
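Throughout, for RUNX1 binding intensity (PBM fluorescence) in presence of ETS1, normalised to RUNX1-only experiment: Full-length recombinant human ETS1 or RUNX1 bound to double-stranded 36-bp genomic probes on microarrays, detected by protein-specific primary antibody and Alexa488 secondary, spot fluorescence as median of four replicate spots.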
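Throughout, for RUNX1 binding intensity (PBM fluorescence), RUNX1 alone: Full-length recombinant human RUNX1 bound to double-stranded 36-bp genomic probes on a high-density microarray, scored as Alexa488 fluorescence per spot via anti-RUNX1 antibody, median of four replicate spots.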

RUNX1, sequence (Q01196 whole entry): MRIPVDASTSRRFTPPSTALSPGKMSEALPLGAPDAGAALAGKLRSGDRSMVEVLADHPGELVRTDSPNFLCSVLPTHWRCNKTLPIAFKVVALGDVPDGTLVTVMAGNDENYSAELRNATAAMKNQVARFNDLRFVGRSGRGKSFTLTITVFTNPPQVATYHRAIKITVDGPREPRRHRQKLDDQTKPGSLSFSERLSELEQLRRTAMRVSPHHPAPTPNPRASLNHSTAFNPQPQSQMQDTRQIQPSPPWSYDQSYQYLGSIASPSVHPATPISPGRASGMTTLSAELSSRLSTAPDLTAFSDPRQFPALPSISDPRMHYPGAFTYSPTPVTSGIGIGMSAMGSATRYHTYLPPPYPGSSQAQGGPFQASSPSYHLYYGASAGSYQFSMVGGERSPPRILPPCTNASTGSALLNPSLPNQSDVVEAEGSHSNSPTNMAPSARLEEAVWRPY

Sequence	RUNX1 binding intensity (RUNX1 [1])	ETS1 binding intensity (ETS1)	RUNX1 binding intensity (RUNX1 [2])
TACGGGAACTTCCTTTTCTTGTGGTGTGGCCGGGTC	873	853	2050
TGAGCCCTACTTCCGGTGGTGCTGTGGTCTGCCCCT	786	13200	2330
TGGGTACTTCCTGTGACAAATCGAGTTGACCACATG	678	2230	1720
CTCGTGGGTGCCGGAAGTGGAGGCGGTTGGTGGGGT	707	15900	1410
CACTTCCTATCGCTACATAACAAATTACCACAGACT	2490	642	6310
TGTCAGCTGCGTTTCCGCGGTCGCGGGTGAGTGTGC	752	588	1360
CCGCTGAGAACAGGATGTGGGTGTCAGGAGGTGAAG	765	7410	1530
AACAGTCACATCCGGGGCCGAGAGGAACCGCGAACG	894	2080	1740
CAGTGCCAGCCGGAACTTGTGGTTCGGACCGTGGGT	1040	2100	1420
AACAAAGAGAGAGGAAGTGGGTTGGGCGGGGGGGGT	1010	1990	1040
GTTGCCCCACTTCCTGCCAGTGGTTTTTGGTTGGCC	944	4220	4040
ACATTTCCTTTTGGTATTTAAAGTAACCACACAGAA	1060	668	2120
GACTTCCTGTTGAAGATTGGCCTCTGCGGTACCACG	2700	2350	9740
TAGCCGTACGGAAATGTTTGTGGTTCTCTGCATCTA	912	1010	1230
TCTGTGAAAAAGGATGTGCGGTTATGGAGGAGAACT	1210	3460	1930
AACCCACCGGATGGAAGCTGCCACTCAGCCGCAGGA	836	1700	1030
AACAACTGACCGGACAGAACACAGCCACAAAACACG	936	544	928
CCCGCCGGAAGGACGCGTCTGCGTCTCTGCGGCGAG	688	1010	955
GTTAGAGGAAGAGGAAGCGGTCAAGAGATCGTCACA	766	1280	1810
CTCCGATTGAGAACAGGAAGCCACAGGCCAATACAA	831	3260	931
CCCCACCCAGACAGGAAACTGTGGCTTCTATCAGAT	820	4660	1550
CTCTTTCACAAAGGAAATGGAAACCACAAAGAGGAC	1820	14700	3930
CGAGTAGAGATAGCAGGAAGTGGTTTATTCTGAGGT	784	12600	1800
GAGGCCCAGGATGTGGCTGGAGGCCTGTGGTGGGAC	700	1130	864
TTGACCCGGACGTGGACAAAAGACCGCAAAGGACGC	1100	3090	1540
TCAAGAAAACAGGAAACTCTCAAAACCAAGTTCTGA	773	1830	931
